These results are taken from PubChem BioAssay (Tox21).

Records with an inconclusive call do not appear. A number with no mark means an inactive call. Activity calls are given as the source filed them. Unless noted, calls follow the shape of the dose curve; as a rule, active = well fitted curve in the direction sought with a large enough effect in the repeat runs; inconclusive = weak or mixed curves; inactive = no such curve, though single readings can be large; an effect the other way counts as inactive or inconclusive.

Assay [1] in a line: qHTS assay to identify small molecule agonists of the vitamin D receptor (VDR) signaling pathway - cell viability counter screen (AID 743224). Also: nearly all actives have a fitted effect of over 50% in size. The method in brief:
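Counter screen for cytotoxicity: VDR-bla cells at 2,000 cells/well, 16 h compound exposure, then CellTiter-Glo luminescence after the beta-lactamase measurement.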

Assay [2] in a line: qHTS assay to identify small molecule antagonists of the vitamin D receptor (VDR) signaling pathway - cell viability counter screen (AID 743225). Also: nearly all actives have a fitted effect of over 50% in size. The method in brief:
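Cytotoxicity counter screen read by CellTiter-Glo luminescence (30 min, room temperature) in the same wells as the VDR-bla antagonist readout. HEK 293T VDR-UAS-bla cells had 16 h at 37C with compound and 3 nM (final) 1-alpha,25-dihydroxyvitamin D3, then 2 h with FRET substrate.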
On the technique in general: In qHTS, concentration-response curves come from the screen itself.

Assay [3] in a line: qHTS assay to identify small molecule agonists of the NFkB signaling pathway (AID 1159509; active = well fitted curve in the direction sought with a large enough effect in the signal ratio in the repeat runs, not every such curve was filed as active; the % refers to the signal ratio). The method in brief: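 Pathway activation was measured in ME-180 cells stably expressing beta-lactamase under NF-kB response element control. Substrate cleavage was read as the 460/530 nm emission shift after 5 hr compound incubation.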
Assay [4] in a line: qHTS assay to identify small molecule agonists of the NFkB signaling pathway - cell viability counter screen (AID 1159515; calls by dose curve; also: nearly all actives have a fitted effect of over 55% in size). The procedure, abridged:
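Counter screen run alongside the NFkB-bla agonist assay: ME-180 reporter cells exposed to compounds for 5 hr, then lysed with CellTiter-Glo in the same wells. Luminescence, read after 30 min, reflects viable cells.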

Assay [5] in a line: qHTS assay to identify small molecule agonists of the endoplasmic reticulum stress response signaling pathway (AID 1159516; active = well fitted activation curve with a large enough effect in the signal ratio in the repeat runs, not every such curve was filed as active; the % refers to the signal ratio). The procedure, abridged:
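For this screen, HeLa cells stably carrying beta-lactamase under the ER stress response element received test compounds, positive controls or DMSO for 5 hr at 37 C; B/G FRET substrate was then added and dual-wavelength emission recorded.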

A short description of assay [6]: qHTS assay to identify small molecule agonists of the endoplasmic reticulum stress response signaling pathway - cell viability counter screen (AID 1159517; calls by dose curve; also: nearly all actives have a fitted effect of over 50% in size). The method in brief: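 Cpd-treated ESRE-bla HeLa (5 hr, 37 C) → LiveBLAzer 2 hr RT → CellTiter-Glo 30 min RT → luminescence.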
The nature of assay [7]: qHTS assay to identify small molecule antagonists of the retinoid-related orphan receptor gamma (ROR-gamma) signaling pathway - cell viability counter screen (AID 1159520). Also: nearly all actives have a fitted effect of over 50% in size. The procedure, abridged:
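Tet-on ROR gamma CHO cells (1,000/well) were plated 4 hr, given compounds in DMSO for 2 hr at 37 C, then induced with 1 uM final doxycycline for 16 hr. Viability was read as ATP by CellTiter-Glo luminescence after 30 min.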

For assay [8], the target named is Nuclear receptor ROR-gamma (Homo sapiens) (UniProt P51449). The assay can be described thus: qHTS assay to identify small molecule antagonists of the retinoid-related orphan receptor gamma (ROR-gamma) signaling pathway (AID 1159521). The procedure, abridged:
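Antagonist read-out: drop in luminescence (ONE-Glo) from an RORE-LUC reporter in CHO cells with doxycycline-inducible ROR-gamma; 2 hr compound pretreatment, 1 uM doxycycline, 16 hr incubation at 37 C.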

Assay [9] can be described thus: qHTS assay to identify small molecule agonists of the AP-1 signaling pathway (AID 1159526; calls by dose curve).
The target in assay [10] is Retinoic acid receptor RXR-alpha (Homo sapiens) (UniProt P19793). The assay can be described thus: qHTS assay to identify small molecule agonists of the RXR signaling pathway (AID 1159527; calls by dose curve; also: nearly all actives have a fitted effect of over 35% in size). The method in brief:
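Agonist-mode beta-lactamase reporter assay: HEK 293T RXR-alpha-UAS-bla cells treated 16 hr at 37 C with compounds, 9-cis retinoic acid as positive control. LiveBLAzer FRET substrate, 405 nm excitation, 460/530 nm emission.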

A short description of assay [11]: qHTS assay to identify small molecule agonists of the RXR signaling pathway - cell viability counter screen (AID 1159529). Also: nearly all actives have a fitted effect of over 50% in size. The method in brief: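 CellTiter-Glo luminescence gave viability in the wells also read for beta-lactamase. Cells (RXR-alpha-UAS-bla HEK 293T, 2% charcoal-stripped FBS medium) had 5 hr plating, then 16 hr compound exposure at 37 C; tetraoctyl ammonium bromide served as positive control.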

Assay [12] can be described thus: qHTS assay to identify small molecule antagonists of the retinoid acid receptor (RAR) signaling pathway - cell viability counter screen (AID 1159551). Also: nearly all actives have a fitted effect of over 35% in size. The method in brief: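 Measured by luminescent ATP detection, viability reflects C3RL4 cells treated 6 h at 37 C with test chemicals in the presence of 1 uM (final) retinol.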
Assay [13] in a line: qHTS assay to identify small molecule antagonists of the retinoic acid receptor (RAR) signaling pathway (AID 1159552; also: nearly all actives have a fitted effect of over 50% in size). The method in brief:
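Luminescent RARE reporter read-out in C3RL4 cells: 6 hr co-treatment at 37 C of test compounds with retinol at 1 uM final. Cells plated overnight beforehand; luciferase reagent incubated 30 min at room temperature before reading.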

Assay [14] can be described thus: qHTS assay to identify small molecule agonists of the retinoic acid receptor (RAR) signaling pathway (AID 1159553). Particulars: C3RL4 RARE luciferase reporter, agonist, 6 h; activation: at 73.3 µM (top of the series). The method in brief:
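6 hr compound exposure (DMSO vehicle) of overnight-plated C3RL4 RARE-luc cells at 37 C; luminescence quantified after 30 min RT with luciferase reagent.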

The nature of assay [15]: qHTS assay to identify small molecule antagonists of the estrogen related receptor (ERR) signaling pathway from Tox21 library - cell viability counter screen (AID 1224834). Also: nearly all actives have a fitted effect of over 30% in size. The method in brief:
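Seeded ERR cells were rested 6 h at 37 C/5% CO2 before compounds, positive and negative controls or DMSO were added. Incubation continued for 17.5 h, and viability was then quantified by CellTiter-Fluor fluorescence.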

Assay [16] addresses Luciferin 4-monooxygenase (Photinus pyralis) (UniProt P08659). The assay can be described thus: qHTS assay to identify small molecule inhibitors of firefly luciferase (AID 1224835). Also: nearly all actives have a fitted effect of over 25% in size. The method in brief:
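Quantitative HTS format; KM concentrations of both substrates. Purified P. pyralis FLuc activity quantified from luminescence images.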

For assay [17], the target named is Nuclear receptor subfamily 1 group I member 3 (Homo sapiens) (UniProt Q14994). Put plainly: qHTS assay to identify small molecule antagonists of the constitutive androstane receptor (CAR) signaling pathway (AID 1224838).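 Also: HepG2 cells stably expressing hCAR with CYP2B6 luciferase reporter stimulated by CITCO; nearly all actives have a fitted effect of over 40% in size.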 Also: potency is read from the fitted curve at half-maximal effect. The method in brief:
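Human hepatoma HepG2 cells expressing hCAR and a CYP2B6 promoter (2.2 kb) luciferase construct; compound titration (15 points) with 50 nM CITCO final, 24 h at 37 C/5% CO2; luminescence via ONE-Glo after 30 min at room temperature.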

A short description of assay [18]: qHTS assay to identify small molecule agonists of the constitutive androstane receptor (CAR) signaling pathway - cell viability counter screen (AID 1224836). Also: nearly all actives have a fitted effect of over 45% in size. The method in brief:
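Cell viability multiplexed with the CAR agonist screen: CellTiter-Fluor fluorescence after 23 hr at 37 C. HepG2-CYP2B6-hCAR cells got compounds at 15 concentrations with PK11195 at 0.75 uM final.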

The nature of assay [19]: qHTS assay to identify small molecule antagonists of the constitutive androstane receptor (CAR) signaling pathway - cell viability counter screen (AID 1224837). Also: nearly all actives have a fitted effect of over 45% in size. The method in brief: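 To flag cytotoxic false antagonists, HepG2 hCAR/CYP2B6-2.2kb cells were treated 23 hr with 15-concentration compound series and 50 nM CITCO at 37 C/5% CO2; CellTiter-Fluor fluorescence was the measured end point.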

Assay [20] in a line: qHTS assay to identify small molecule agonists of the AP-1 signaling pathway - cell viability counter screen (AID 1159525; calls by dose curve; also: nearly all actives have a fitted effect of over 55% in size). The procedure, abridged:
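Each titration point was normalised to DMSO and tetra n-octyl ammonium bromide controls. The read was Cell Titer Glo luminescence after 30 min at RT, following 5 h compound exposure of ME-180 AP-1-bla cells at 37 °C.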

Sequence of Retinoic acid receptor RXR-alpha (Homo sapiens) (P19793 whole entry, looked up): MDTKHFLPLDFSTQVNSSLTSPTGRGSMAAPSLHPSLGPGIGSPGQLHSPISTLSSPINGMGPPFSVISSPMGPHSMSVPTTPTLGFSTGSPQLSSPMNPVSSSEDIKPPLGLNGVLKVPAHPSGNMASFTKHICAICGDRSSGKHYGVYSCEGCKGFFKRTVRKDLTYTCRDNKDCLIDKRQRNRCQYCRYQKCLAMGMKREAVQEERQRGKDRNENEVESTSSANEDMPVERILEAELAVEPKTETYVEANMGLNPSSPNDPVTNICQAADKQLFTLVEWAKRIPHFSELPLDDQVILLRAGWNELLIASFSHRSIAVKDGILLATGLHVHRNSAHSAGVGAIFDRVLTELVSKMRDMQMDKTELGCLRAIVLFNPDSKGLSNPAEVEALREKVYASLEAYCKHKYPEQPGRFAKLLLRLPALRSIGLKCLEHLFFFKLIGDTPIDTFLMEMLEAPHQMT
Sequence of Luciferin 4-monooxygenase (Photinus pyralis) (P08659 whole entry, looked up): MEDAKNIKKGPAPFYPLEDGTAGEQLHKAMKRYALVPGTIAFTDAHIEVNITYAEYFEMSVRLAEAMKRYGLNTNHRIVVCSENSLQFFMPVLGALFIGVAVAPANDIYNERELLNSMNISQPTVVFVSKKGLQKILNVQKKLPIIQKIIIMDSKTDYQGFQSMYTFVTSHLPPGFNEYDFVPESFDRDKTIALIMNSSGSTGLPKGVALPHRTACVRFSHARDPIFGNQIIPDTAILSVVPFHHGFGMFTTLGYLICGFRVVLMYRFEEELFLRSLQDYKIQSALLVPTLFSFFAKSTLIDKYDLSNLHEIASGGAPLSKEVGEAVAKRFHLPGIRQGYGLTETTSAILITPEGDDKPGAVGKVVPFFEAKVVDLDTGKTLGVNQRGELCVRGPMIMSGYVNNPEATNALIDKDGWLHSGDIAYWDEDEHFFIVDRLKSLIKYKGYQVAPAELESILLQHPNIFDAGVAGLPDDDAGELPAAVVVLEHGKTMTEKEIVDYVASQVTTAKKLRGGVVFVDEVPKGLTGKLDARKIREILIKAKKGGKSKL
Sequence of Nuclear receptor subfamily 1 group I member 3 (Homo sapiens) (Q14994 whole entry, looked up): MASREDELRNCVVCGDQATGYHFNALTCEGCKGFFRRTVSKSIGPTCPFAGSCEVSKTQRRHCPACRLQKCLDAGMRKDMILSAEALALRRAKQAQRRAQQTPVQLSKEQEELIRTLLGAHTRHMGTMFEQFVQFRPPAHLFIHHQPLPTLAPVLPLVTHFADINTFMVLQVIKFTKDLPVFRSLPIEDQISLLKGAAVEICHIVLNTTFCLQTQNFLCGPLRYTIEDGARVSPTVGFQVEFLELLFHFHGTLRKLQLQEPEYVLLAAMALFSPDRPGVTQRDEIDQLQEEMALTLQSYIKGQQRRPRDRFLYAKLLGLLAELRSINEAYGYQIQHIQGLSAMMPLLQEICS

Turning to `Cc1ccc2c(c1)c1c3n2CCNC3CCC1` (configuration not stated), the outcome in [1], in assay [2], in [3], in assay [4], in [5] and in assay [6] was inactive. Further, the compound was classed as inactive in assay [7], in [8], in [9], in [11] and in [12]. The Potency result in [10], in [13], in [14], in [15] and in assay [16] was “inactive” each time. The Potency in assay [17] was 750 nM (active).

As to `O=C1CC[C@H](C(=O)N2CCCCC2)N1`, the result in assay [1], in assay [2], in [3], in assay [4], in assay [5] and in assay [6] was inactive. Further, the outcome in [7], in [8], in assay [9], in assay [11], in assay [12] and in assay [18] was inactive. The Potency result in [10], in assay [13], in assay [14], in [15], in assay [16] and in [19] was “inactive” in each case.

On to `CCCCC(C)C(=O)O` (configuration not stated), for which the result in assay [1], in assay [3], in assay [4], in assay [5], in assay [6] and in [7] was inactive. Moreover, the call in [8], in [9], in assay [11], in assay [12] and in assay [18] was inactive. Besides, the Potency entry in [10], in [13], in assay [14], in assay [15], in assay [16] and in assay [19] was “inactive” throughout.

With `CCOc1ccc(NC(=O)OC(C)C)cc1OCC`, the outcome in assay [1], in [2], in assay [3], in assay [4], in [5] and in assay [6] was inactive. Moreover, the compound was classed as inactive in assay [7], in assay [8], in [9], in [11], in assay [12] and in assay [18]. In addition, the Potency result in assay [10], in assay [13], in assay [14], in assay [15], in assay [16] and in assay [17] was “inactive” in each case.

As for `CC(=O)N1CCN(c2ccc(O)cc2)CC1`, the call in assay [1], in assay [2], in assay [3], in assay [4], in [5] and in assay [6] was inactive. Moreover, the compound was called inactive in assay [7], in assay [8], in assay [20], in assay [9], in assay [12] and in [18]. For the same compound, the Potency result in [10], in [13], in [14], in assay [15] and in [16] was “inactive” throughout.

Regarding `Cc1nc([N+](=O)[O-])cn1-c1ccc([N+](=O)[O-])cc1`, the compound was called inactive in [1], in assay [2], in assay [3], in [4], in assay [5] and in assay [6]. Also, the result in assay [7], in [8], in [20], in assay [9], in assay [12] and in assay [18] was inactive. In addition, the Potency result in [10], in [13], in assay [14], in assay [16] and in assay [19] was “inactive” each time.

As to `C[C@H]1O[C@H](O[C@H]2[C@H](O)[C@@H](O)[C@@H](O[C@H]3[C@H](O)[C@@H](O)[C@H](O)O[C@@H]3CO)O[C@@H]2CO)[C@H](O)[C@@H](O)[C@@H]1N[C@H]1C=C(CO)[C@@H](O)[C@H](O)[C@H]1O`, the outcome in assay [1], in [2], in assay [3], in assay [4], in assay [5] and in assay [6] was inactive. Further, the call in assay [7], in assay [8], in assay [20], in assay [9], in assay [12] and in [18] was inactive. In addition, the Potency result in assay [10], in assay [13], in assay [14], in assay [15], in assay [16] and in [19] was “inactive” throughout.
